# The list is not random: actives were taken first. Their share in the collection is about 12%.
# BAZ2B block = BAZ2B (human) inhibition; Q9UIF8; AlphaScreen BAZ2B-H3K14Ac peptide displacement; Potency, µM (highest dose often 114 µM), for inactives: at the highest dose activity change, negative = inhibition, most hits filed as inhibitors; 360,000 tested, 4.4% active; further: on the % scale 0 is the no-effect control and ±100 the full control effect; nearly all actives have a fitted effect of over 60% in size
#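 AlphaScreen displacement of biotin-H3(5-23)K14Ac peptide (50 nM final) from BAZ2B (50 nM final) in PBS pH 7.4, 0.01% Tween-20; complex preformed 30 min RT, then compounds (top 110 uM) 30 min RT, beads 20 min dark.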
# L3MBTL1 inh = inhibitors of human L3MBTL1; Q9Y468; AlphaScreen L3MBTL1–H3K9me1 peptide binding; Potency, µM (titrated, usually from 57.1 µM), inactives show at the highest dose activity, negative = inhibition, most hits filed as inhibitors; 230,000 tested, 0.66% active; AID 485360; further: on the % scale 0 is the no-effect control and ±100 the full control effect; nearly all actives have a fitted effect of over 60% in size
# Target sequence (Q9Y468 whole entry, looked up): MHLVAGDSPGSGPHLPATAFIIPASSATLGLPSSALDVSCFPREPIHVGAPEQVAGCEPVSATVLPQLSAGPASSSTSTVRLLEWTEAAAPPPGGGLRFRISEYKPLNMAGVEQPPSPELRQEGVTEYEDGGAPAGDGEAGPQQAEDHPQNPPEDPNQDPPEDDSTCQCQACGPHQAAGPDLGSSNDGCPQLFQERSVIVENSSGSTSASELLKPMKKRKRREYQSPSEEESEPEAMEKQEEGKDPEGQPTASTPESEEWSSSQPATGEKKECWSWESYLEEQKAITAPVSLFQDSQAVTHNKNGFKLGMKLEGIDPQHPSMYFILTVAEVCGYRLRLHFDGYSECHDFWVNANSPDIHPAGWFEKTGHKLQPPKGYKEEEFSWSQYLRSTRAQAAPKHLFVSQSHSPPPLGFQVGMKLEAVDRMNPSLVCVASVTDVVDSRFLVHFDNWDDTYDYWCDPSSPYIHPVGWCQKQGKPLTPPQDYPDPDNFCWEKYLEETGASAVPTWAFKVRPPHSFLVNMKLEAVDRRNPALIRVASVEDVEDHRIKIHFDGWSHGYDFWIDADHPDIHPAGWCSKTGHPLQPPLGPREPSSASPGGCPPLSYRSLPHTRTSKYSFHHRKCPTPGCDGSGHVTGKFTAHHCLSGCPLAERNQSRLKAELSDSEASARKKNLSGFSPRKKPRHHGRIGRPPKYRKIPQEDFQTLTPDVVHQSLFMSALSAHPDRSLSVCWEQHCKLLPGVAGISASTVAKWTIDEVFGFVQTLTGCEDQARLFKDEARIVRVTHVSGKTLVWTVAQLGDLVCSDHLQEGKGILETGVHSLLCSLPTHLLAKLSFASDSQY
#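 L3MBTL1 (50 nM) pre-complexed 30 min with biotinylated H3(1-15)K9me1 peptide (75 nM), then compounds added for 30 min at room temperature; AlphaScreen streptavidin donor/nickel chelate acceptor beads (10 ug/mL final) read after 30 min dark incubation.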
# JMJD2A Tudor = inhibitors of human JMJD2A Tudor domain; 390,000 tested, 4.4% active; O75164; AlphaScreen JMJD2A-Tudor / H3K4me3 peptide binding; Potency, µM (series often up to 114 µM), without a hit: top-dose activity change, negative = inhibition, most hits filed as inhibitors; further: on the % scale 0 is the no-effect control and ±100 the full control effect; nearly all actives have a fitted effect of over 50% in size
# HP1b binding inh = inhibitors of HP1-beta chromodomain binding to methylated histone tails. P83916. AlphaScreen HP1-beta / biotin-H3K9me3 peptide binding. Potency, µM (series often up to 114 µM), inactives show at the top dose activity change, negative = inhibition, most hits filed as inhibitors. 390,000 tested, 0.56% active. AID 540317; further: nearly all actives have a fitted effect of over 70% in size
#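 AlphaScreen: HP1-beta (50 nM) preformed 30 min with biotin-H3(1-18)K9me3 peptide (50 nM) in PBS pH 7.4, 0.01% Tween-20. Compound added for 30 min at RT, then streptavidin donor/nickel chelate acceptor beads (10 ug/mL) for 30 min.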
# G9a block = G9a (human) methyltransferase inhibition; Q96KQ7; G9a H3K9 monomethylation, AlphaScreen, 2 h; Potency, µM (top dose mostly 102 µM), without a hit: at the top dose activity, negative = inhibition, usual class: inhibitors; 350,000 tested, 8.8% active; AID 504332; further: on the % scale 0 is the no-effect control and ±100 the full control effect; nearly all actives have a fitted effect of over 75% in size
#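 Readings reflect AlphaScreen signal from monomethyl-H3K9 antibody detection. HMT at 20 nM; substrate b-H3K9 500 nM; cofactor SAM 20 uM; 2 h RT reaction; compounds tested as titrations in qHTS with 15 min preincubation.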
# Sfp inh = Sfp phosphopantetheinyl transferase inhibition; Q9F4F7; Biochemical Sfp PPTase activity, qHTS; Potency, µM, for the others: largest response in the series, negative = inhibition, actives largely listed as inhibitors; 310,000 tested, 3.5% active; AID 1490;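 further: the enzyme is Sfp with the accession as filed and its product quenches rhodamine fluorescence; 0% = enzyme reaction without inhibitor and -100% = no enzyme wells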
#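 Fluorescence-quenching assay: 15 nM Sfp-PPTase preincubated 15 min at room temperature with compound, then 5 uM rhodamine-CoA and 12.5 uM BHQ-2-labelled YbbR peptide added. Fluorescence (ex 525/em 598 nm) read at start and after 30 min; difference gives rate.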
# Numbers without * were called inactive; u = inconclusive; x = no result given; [ ] = another dose, or the depositor's remark. The call rests on the fitted dose curve; in most records, active means well fitted curve in the direction sought with a large enough effect; inconclusive means small, poorly fitted or top-dose-only effect, or another doubt; inactive means no such curve, though single readings can be large; an effect the other way counts as inactive or inconclusive. Potency means the concentration at half of the fitted maximal effect.
SMILES,BAZ2B block,L3MBTL1 inh,JMJD2A Tudor,HP1b binding inh,G9a block,Sfp inh
Cc1ccc(Nc2nc(=O)c3cccnc3s2)c(Br)c1,-27.3%,-0.2%,-21.4%,7.2%,14.1µM*,-12.0%
O=C(COC(=O)c1ccco1)Nc1ccccc1[N+](=O)[O-],-22.1%,1.8%,-12.0%,27.8%,-3.8%,19.9%
CCN(CC)CCC(c1ccc2c(c1)OCO2)c1c(OC)cc(OC)c2c(C)cc(=O)oc12 (configuration not stated),x,x,-31.7%,10.1%,x,u
CSc1nnc(CNC(=O)C23CC4CC(CC(C4)C2)C3)n1Cc1ccccc1,-6.2%,2.2%,9.0%,16.3%,4.5%,13.3%
Cc1ccc(CNC(=O)c2ccc(N3CCc4ccccc43)c([N+](=O)[O-])c2)cc1,10µM*,u,8.91µM*,31.6µM*,8.91µM*,23.6%
Cc1ccc(C(=O)NC(=S)Nc2ccc(Oc3ccc(Cl)cc3)cc2)cc1,-27.1%,-0.7%,-14.7%,3.0%,-16.1%,11.4%
S=c1[nH]nc(Nc2cccc(Cl)c2)s1,-31.3%,x,-15.0%,28.1%,1.41µM*,39.8µM*
CCOc1ccc(C(=O)c2oc3ccccc3c2NC(=O)c2cc(-c3ccc(C)cc3)on2)cc1,-10.7%,x,14.2%,45.3%,0.2%[59 µM],x
COc1ccc2sc(N(CCCN(C)C)C(=O)c3ccc(S(=O)(=O)N(C)Cc4ccccc4)cc3)nc2c1,u,-10.9%,50.1µM*,u,44.7µM*,x
CC(=Nc1ccccc1)C1=C(O)CCCC1=O,4.2%,8.7%,25.1µM*,0.9%,u,14.5%
CCc1ccc(S(=O)(=O)c2cn(Cc3ccccc3)c3cc(F)c(F)cc3c2=O)cc1,-8.2%,x,-9.9%,27.9%,u,x
CC(C)CN1CCC2(CC1)CCN(C(=O)c1cc(C(F)(F)F)cc(C(F)(F)F)c1)CC2,x,x,x,x,-2.1%[12.7 µM],34.9%
COc1ccc(N2CCN(CCCNC(=O)c3cc(Nc4ccc(OC)cc4OC)nc4ccccc34)CC2)cc1,15.8µM*,x,25.1µM*,u,12.6µM*,x
COc1ccc(C(=O)Nc2nc3ccccc3s2)cc1OC,3.3%,66.4%,-15.4%,33.8%,x,u
CC(C)Sc1nc2c(c(=O)[nH]c(=O)n2C)n1CC(O)COc1ccccc1 (configuration not stated),3.1%,x,-1.7%,-11.9%,22.4µM*,u
CCOC(=O)c1c(NC(=O)COc2ccccc2)sc(C(C)=O)c1C,4.9%,x,-0.6%,u,12.6µM*,x
COC(=O)C(Cc1c[nH]c2ccccc12)NC(=O)C(C)C (configuration not stated),-5.3%,3.0%,1.3%,36.6%,-4.6%,18.7%
C/C(=N\NC(=O)c1cc(C)nc2ccccc12)c1ccco1,-28.8%,-3.3%[11.4 µM],-16.5%,27.3%,3.0%,12.0%
CN(C)/N=C/c1ccc(/C=N/NC(N)=S)o1,x,-4.5%,-21.2%,17.3%,u,44.7µM*
CCc1nc(SC)ncc1C(=O)N1CCN(c2cc(C)ccc2C)CC1,-11.1%,x,-22.8%,23.1%,-55.0%[59 µM],x
O=c1oc(-c2ccc(C(F)(F)F)cc2)nn1Cc1cc(Cl)ccc1O,x,x,x,x,x,1.4%
CC(NC(=O)/C(C#N)=C/c1ccco1)c1ccccc1 (configuration not stated),0.5%,x,-11.3%,15.3%,1.3%,50.1µM*
CCOC(=O)c1[nH]cnc1C(=O)Nc1ccc([N+](=O)[O-])cc1,u,x,u,14.4%,79.4µM*,10.9%
COc1ccc(C2NN=C(c3ccc(C)cc3)S2)cc1OC (configuration not stated),-4.7%,x,-4.2%,23.4%,12.6µM*,u
Cc1ccc(S(=O)(=O)CCC(=O)c2ccc(F)cc2)cc1,7.8%,x,-3.4%,49.0%,126.4%,5.9%
SMILES,BAZ2B block,L3MBTL1 inh,JMJD2A Tudor,HP1b binding inh,G9a block,Sfp inh
CCN1CCN(c2ccc(S(=O)(=O)N3CCCCC3)cc2NC(=O)c2cccc(C)c2[N+](=O)[O-])CC1,-35.2%,-3.7%,-33.8%,-1.7%,50.1µM*,x
C=CCc1cc(OC)ccc1OCCOCCN1CCc2ccccc2C1,56.2µM*,-26.0%,0.891µM*,u,11.2µM*,35.5µM*
COC(=O)C1=C(C)N(c2ccc(F)cc2)C(=O)C1,11.7%,3.5%,-10.7%[57.1 µM],60.9%,44.7µM*,11.9%
CCOC(=O)c1c(CN2CCCCC2)n(C)c2cc(Br)c(O)c(CN(C)C)c12,-3.7%,-11.1%,-35.9%,1.0%,35.5µM*,-11.7%
Cc1cc(NC(=O)CCNS(=O)(=O)c2ccc3c(c2)CCCC(=O)N3)ccc1Br,7.6%[57.1 µM],x,-4.9%,23.7%,-29.2%[59 µM],x
Cn1c(=O)[nH]c(=O)c2c1nc(NN)n2CCOc1ccccc1,-35.0%,x,u,9.4%,11.2µM*,25.1µM*
COc1ccc(N=C(C)C2=C(O)CSC2=O)cc1,0.6%,x,-15.2%,2.2%,39.8µM*,u
COc1ccc(NC(=O)C2CC(c3ccccc3O)=NO2)cc1OC (configuration not stated),2.8%,4.1%,-11.7%,32.1%,44.7µM*,18.8%
O=C1C(=O)N(c2ccc(O)cc2)C(c2ccccc2[N+](=O)[O-])/C1=C(\O)c1ccccc1 (configuration not stated),-19.8%,1.3%,-19.7%,-28.9%,56.2µM*,u
CCCCCC(=O)Nc1nc(C)c(-c2csc(Nc3cc(Cl)ccc3C)n2)s1,u,0.0%,u,-11.3%,u,11.7%
COc1ccccc1CNC(=O)[C@H](C)NC(=O)[C@@H]1Cc2ccccc2CN1,-19.1%,x,-3.0%,69.3%,u,11.0%
Cc1cc(OC(C)C(=O)N(Cc2ccco2)Cc2ccccc2F)cc(C)c1Cl (configuration not stated),28.9%,x,-2.2%,35.6%,28.4%[59 µM],x
COCC(=O)N1CCC2(CCCN(C(=O)Nc3cccc(F)c3)C2)CC1,x,x,x,x,9.7%[12.7 µM],-0.3%

# Bioassay records from PubChem.
